According to the supplement of paper PMC10849652:
About 7,900 targets were measured; listed, in parts, are those with a hit and a random draw of the rest. About 0.6% of all pairs of compound and target were hits. A number with no mark means an inactive call.

Tests used:
Test in all cases: log2 fold change, soluble protein after heating vs DMSO (PISA); higher = thermal stabilisation; K562 cells, 10 uM, 30 min; active = over 0.2 and 3.5 SD of the protein, either way, in both replicates (recomputed)
[1] = compound: C1COCCN1CCN2C3=CC=CC=C3N=C2NC(=O)C4=CC(=CC=C4)[N+](=O)[O-] [IRAK-1-4 Inhibitor I]
Procedure, shortened: (§1)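 Quantification of soluble protein used TMTpro 16plex LC-MS/MS, with channel sums equalised. Samples were the supernatant after 21,000xg for 90 min of pooled aliquots from K562 cells (2×10^6 cells/mL) treated with 10 μM compound for 30 min, heated for 3 min over 48°C-58°C, and extracted in PBS with 0.5% NP-40 at 4°C. Values, from duplicates, describe thermal stability against control samples on a log2 fold-change scale.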

[2] = compound: C=CC(=O)N1CCC[C@@H](n2nc(-c3ccc(Oc4ccccc4)cc3)c3c(N)ncnc32)C1 [ibrutinib]
Procedure, shortened: as §1

[3] = compound: CC(=O)c1cnc2ccc(-c3cc(Cl)c(O)c(Cl)c3)nc2c1N[C@H]1CC[C@H](CN(C)C)CC1
Procedure, shortened: as §1

[4] = compound: CC(C)(C)Cn1c(N)nc2ccc(-c3[nH]c(C(C)(C)C)nc3-c3ccc(F)cc3)nc21 [ralimetinib]
Procedure, shortened: as §1

[5] = compound: CC(C)(O)CC(=O)NCCn1ccc2ncnc(Nc3ccc(Oc4cccc(C(F)(F)F)c4)c(Cl)c3)c21
Procedure, shortened: as §1

[6] = compound: CC(C)C1=C2N=C(C=C(N2N=C1)NCC3=CC=CC=C3)NCCCCCCN
Procedure, shortened: as §1

[7] = compound: CC(C)C[C@@H](C=O)NC(=O)[C@H](CC(C)C)NC(=O)[C@H](CC(C)C)NC(=O)OCc1ccccc1
Procedure, shortened: as §1

[8] = compound: CC(C)N(C[C@H]1O[C@@H](n2cnc3c(N)ncnc32)[C@H](O)[C@@H]1O)[C@H]1C[C@@H](CCc2nc3cc(C(C)(C)C)ccc3[nH]2)C1 [pinometostat]
Procedure, shortened: as §1

[9] = compound: CC1=C(C(CC(=O)N1)C2=CC=C(C=C2)C(F)(F)F)C(=O)NC3=C(C=C4C(=C3)C=NN4)F
Procedure, shortened: as §1

[10] = compound: CC1=C(C2=C(C=C1)C(=O)C3=CC=CC=C3N2CCCN)C
Procedure, shortened: as §1

[11] = compound: CC1=C(C=C(C=C1)NC(=O)C2=CC(=CC=C2)C(C)(C)C#N)NC3=CC4=C(C=C3)N=CN(C4=O)C
Procedure, shortened: as §1

[12] = compound: CC1=C(C=C(C=C1)NC(=O)C2=CC(=CC=C2)N(C)C)NC(=O)C3=CC=C(C=C3)O
Procedure, shortened: as §1

[13] = compound: CC1=CC=C(C=C1)SC2=C3C=C(SC3=CN=C2)C(=O)N
Procedure, shortened: as §1

[14] = compound: CC1=NC(=CC=C1)C2=C(N=C(N2)C(C)(C)C)C3=CC4=NC=CN=C4C=C3
Procedure, shortened: as §1

[15] = compound: CCCCN(Cc1ccc(C(=O)NO)cc1)C(=O)Nc1ccccc1 [Nexturastat A]
Procedure, shortened: as §1

[16] = compound: CCCS(=O)(=O)Nc1ccc(F)c(C(=O)c2c[nH]c3ncc(-c4ccc(Cl)cc4)cc23)c1F [vemurafenib]
Procedure, shortened: as §1

[17] = compound: CCCS(=O)(=O)Nc1ccc(F)c(C(=O)c2c[nH]c3ncc(Cl)cc23)c1F
Procedure, shortened: as §1

[18] = compound: CCCc1cc(C)[nH]c(=O)c1CNC(=O)c1cc(-c2ccnc(N3CCN(C)CC3)c2)cc2c1cnn2C(C)C
Procedure, shortened: as §1

[19] = compound: CCN(CC)Cc1ccc2cc(COC(=O)Nc3ccc(C(=O)NO)cc3)ccc2c1 [givinostat]
Procedure, shortened: as §1

[20] = compound: CCN(CCCOc1ccc2c(Nc3cc(CC(=O)Nc4cccc(F)c4)[nH]n3)ncnc2c1)CCOP(=O)(O)O [barasertib]
Procedure, shortened: as §1

Sequence of UniProt P29083 (P29083 whole entry, looked up): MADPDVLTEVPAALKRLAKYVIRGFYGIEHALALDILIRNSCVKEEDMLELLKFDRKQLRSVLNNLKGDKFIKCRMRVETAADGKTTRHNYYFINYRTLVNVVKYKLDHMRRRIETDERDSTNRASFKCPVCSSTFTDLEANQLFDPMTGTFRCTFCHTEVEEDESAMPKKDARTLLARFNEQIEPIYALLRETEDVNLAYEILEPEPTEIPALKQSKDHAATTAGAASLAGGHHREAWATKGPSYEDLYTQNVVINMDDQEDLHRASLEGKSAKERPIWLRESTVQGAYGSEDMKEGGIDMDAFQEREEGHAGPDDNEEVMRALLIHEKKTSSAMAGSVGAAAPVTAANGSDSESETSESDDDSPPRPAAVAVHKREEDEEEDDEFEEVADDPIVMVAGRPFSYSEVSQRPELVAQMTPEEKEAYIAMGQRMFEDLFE
Sequence of UniProt Q9UJ14 (Q9UJ14 whole entry, looked up): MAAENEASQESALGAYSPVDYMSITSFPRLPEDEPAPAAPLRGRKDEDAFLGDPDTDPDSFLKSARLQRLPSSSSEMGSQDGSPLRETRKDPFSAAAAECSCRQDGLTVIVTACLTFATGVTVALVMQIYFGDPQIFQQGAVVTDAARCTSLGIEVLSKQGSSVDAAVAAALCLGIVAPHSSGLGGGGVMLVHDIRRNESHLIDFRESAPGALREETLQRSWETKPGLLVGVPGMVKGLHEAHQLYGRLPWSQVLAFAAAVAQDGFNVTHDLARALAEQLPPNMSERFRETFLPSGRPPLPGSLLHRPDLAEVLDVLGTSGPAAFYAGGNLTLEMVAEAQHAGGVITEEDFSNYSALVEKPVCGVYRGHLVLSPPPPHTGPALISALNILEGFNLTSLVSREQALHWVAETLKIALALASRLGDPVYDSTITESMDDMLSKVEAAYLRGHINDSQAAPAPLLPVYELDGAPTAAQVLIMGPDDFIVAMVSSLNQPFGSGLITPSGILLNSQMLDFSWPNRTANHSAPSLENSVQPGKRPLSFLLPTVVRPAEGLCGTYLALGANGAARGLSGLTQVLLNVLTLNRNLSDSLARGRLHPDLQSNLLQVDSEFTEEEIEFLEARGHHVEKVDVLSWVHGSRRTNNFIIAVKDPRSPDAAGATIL
Sequence of UniProt Q8N2G8 (Q8N2G8 whole entry, looked up): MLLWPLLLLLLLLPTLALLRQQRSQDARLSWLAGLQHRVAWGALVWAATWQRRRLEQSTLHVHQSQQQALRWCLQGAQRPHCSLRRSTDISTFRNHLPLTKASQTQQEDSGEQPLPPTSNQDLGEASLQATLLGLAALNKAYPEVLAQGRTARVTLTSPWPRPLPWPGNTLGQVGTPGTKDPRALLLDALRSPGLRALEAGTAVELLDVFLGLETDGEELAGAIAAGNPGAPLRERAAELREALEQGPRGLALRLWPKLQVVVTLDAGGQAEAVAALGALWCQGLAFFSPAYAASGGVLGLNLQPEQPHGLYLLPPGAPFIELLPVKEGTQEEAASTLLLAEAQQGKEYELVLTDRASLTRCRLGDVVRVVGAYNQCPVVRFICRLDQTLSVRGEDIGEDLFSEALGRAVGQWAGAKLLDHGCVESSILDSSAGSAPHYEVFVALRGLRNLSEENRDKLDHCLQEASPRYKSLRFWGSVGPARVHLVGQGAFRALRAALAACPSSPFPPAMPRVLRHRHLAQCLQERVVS
Sequence of UniProt Q9BUJ2 (Q9BUJ2 whole entry, looked up): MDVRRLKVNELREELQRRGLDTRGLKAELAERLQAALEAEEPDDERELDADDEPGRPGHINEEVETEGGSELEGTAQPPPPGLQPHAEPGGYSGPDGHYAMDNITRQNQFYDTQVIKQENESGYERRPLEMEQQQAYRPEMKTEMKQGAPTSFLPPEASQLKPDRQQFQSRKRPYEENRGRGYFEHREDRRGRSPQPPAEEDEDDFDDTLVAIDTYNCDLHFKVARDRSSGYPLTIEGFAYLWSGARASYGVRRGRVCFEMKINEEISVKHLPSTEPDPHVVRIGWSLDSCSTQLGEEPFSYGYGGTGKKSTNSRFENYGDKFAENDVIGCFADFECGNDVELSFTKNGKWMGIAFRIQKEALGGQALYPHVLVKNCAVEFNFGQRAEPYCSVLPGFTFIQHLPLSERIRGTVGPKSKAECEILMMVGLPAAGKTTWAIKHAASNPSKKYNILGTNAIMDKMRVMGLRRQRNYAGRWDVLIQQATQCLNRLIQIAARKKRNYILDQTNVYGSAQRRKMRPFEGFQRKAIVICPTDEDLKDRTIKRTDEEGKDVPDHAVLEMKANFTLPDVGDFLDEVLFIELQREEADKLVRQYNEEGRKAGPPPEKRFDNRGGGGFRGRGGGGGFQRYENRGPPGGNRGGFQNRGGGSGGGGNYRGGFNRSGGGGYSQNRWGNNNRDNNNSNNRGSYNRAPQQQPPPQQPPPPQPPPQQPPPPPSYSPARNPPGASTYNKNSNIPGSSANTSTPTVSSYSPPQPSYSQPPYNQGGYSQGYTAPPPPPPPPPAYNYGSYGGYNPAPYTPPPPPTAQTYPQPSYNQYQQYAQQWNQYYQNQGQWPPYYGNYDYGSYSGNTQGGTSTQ
Sequence of UniProt P04035 (P04035 whole entry, looked up): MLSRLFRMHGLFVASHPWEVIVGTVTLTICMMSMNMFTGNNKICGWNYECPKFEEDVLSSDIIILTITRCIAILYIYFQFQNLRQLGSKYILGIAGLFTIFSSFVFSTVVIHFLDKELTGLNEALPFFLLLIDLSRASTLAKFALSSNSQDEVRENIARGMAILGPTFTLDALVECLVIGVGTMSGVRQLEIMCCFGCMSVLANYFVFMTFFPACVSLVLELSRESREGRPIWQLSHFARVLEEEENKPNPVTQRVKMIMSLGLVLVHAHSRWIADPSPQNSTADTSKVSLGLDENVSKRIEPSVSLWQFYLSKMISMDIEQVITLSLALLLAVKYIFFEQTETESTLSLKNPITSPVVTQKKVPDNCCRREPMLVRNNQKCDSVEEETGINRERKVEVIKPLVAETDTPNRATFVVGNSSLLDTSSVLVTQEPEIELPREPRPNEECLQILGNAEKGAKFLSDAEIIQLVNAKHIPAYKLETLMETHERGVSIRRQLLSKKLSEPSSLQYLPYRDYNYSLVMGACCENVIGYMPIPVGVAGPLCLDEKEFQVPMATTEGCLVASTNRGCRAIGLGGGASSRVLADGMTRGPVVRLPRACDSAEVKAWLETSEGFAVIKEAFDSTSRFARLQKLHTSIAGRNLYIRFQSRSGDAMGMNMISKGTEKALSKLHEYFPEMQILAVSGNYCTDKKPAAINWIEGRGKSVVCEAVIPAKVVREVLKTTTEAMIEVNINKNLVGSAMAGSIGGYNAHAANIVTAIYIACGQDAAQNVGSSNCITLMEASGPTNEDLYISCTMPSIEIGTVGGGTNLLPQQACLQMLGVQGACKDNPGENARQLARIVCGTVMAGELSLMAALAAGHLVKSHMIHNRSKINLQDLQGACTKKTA
Sequence of UniProt P22570 (P22570 whole entry, looked up): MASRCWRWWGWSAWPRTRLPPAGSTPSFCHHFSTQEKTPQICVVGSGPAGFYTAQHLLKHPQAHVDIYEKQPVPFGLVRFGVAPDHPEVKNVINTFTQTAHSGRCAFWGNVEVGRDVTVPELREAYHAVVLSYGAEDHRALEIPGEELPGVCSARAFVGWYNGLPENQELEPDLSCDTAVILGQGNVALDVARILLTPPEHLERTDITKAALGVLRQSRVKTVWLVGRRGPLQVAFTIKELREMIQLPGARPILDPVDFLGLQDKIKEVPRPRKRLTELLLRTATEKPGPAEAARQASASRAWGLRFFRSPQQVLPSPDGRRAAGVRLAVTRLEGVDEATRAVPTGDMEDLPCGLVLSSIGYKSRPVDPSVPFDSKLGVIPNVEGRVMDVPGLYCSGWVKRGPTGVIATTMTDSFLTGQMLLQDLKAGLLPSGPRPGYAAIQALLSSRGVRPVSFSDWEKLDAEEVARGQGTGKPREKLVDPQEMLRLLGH
Sequence of UniProt Q00688 (Q00688 whole entry, looked up): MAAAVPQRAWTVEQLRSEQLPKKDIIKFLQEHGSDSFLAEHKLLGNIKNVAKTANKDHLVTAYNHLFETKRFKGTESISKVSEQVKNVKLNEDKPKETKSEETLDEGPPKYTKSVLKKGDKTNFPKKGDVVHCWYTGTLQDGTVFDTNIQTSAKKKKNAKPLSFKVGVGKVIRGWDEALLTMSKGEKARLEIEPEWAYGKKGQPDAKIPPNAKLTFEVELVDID
Sequence of UniProt Q13907 (Q13907 whole entry, looked up): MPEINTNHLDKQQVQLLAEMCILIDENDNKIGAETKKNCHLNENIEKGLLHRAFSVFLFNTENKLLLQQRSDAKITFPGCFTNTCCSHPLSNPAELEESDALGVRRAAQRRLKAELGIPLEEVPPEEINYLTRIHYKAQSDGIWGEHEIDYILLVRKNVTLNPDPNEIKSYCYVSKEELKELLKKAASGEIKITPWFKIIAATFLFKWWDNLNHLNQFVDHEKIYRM
Sequence of UniProt P54803 (P54803 whole entry, looked up): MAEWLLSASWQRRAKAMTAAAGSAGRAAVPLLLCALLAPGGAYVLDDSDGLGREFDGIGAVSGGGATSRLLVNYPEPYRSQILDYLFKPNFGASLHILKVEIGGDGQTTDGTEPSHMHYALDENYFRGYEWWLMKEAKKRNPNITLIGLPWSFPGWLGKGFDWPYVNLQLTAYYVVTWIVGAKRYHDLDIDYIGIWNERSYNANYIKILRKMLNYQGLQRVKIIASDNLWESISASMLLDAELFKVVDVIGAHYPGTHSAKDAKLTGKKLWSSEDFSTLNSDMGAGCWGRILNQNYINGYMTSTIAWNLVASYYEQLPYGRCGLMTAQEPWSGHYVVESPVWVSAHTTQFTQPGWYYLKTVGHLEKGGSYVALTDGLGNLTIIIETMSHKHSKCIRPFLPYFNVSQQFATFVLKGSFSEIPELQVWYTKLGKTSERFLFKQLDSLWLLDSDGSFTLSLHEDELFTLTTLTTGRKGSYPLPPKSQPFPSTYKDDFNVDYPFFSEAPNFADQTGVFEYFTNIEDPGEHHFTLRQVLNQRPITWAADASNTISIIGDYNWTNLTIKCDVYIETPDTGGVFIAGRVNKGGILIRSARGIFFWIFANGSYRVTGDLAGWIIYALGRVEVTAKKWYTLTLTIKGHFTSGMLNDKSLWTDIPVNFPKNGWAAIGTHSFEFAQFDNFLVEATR

Row | Target | log2 fold change [1] | log2 fold change [2] | log2 fold change [3] | log2 fold change [4] | log2 fold change [5] | log2 fold change [6] | log2 fold change [7] | log2 fold change [8] | log2 fold change [9] | log2 fold change [10] | log2 fold change [11] | log2 fold change [12] | log2 fold change [13] | log2 fold change [14] | log2 fold change [15] | log2 fold change [16] | log2 fold change [17] | log2 fold change [18] | log2 fold change [19] | log2 fold change [20]
1 | IDI1 isoform 2 (UniProt Q13907) | 0.052 | 0.034 | -0.01 | -0.04 | 0.1 | 0.077 | -0.002 | -0.012 | 0.04 | -0.099 | -0.017 | -0.007 | -0.015 | 0.003 | -0.082 | 0.005 | -0.029 | -0.185 | -0.219 | 0.024
2 | HLTF (UniProt Q14527) | -0.026 | -0.028 | -0.134 | -0.016 | -0.022 | 0.332 (active) | 0.109 | -0.024 | -0.049 | 0.176 | 0.04 | -0.014 | -0.056 | 0.038 | 0.019 | 0.047 | 0.048 | 0.109 | 0.018 | 0.007
3 | GOLGB1 isoform 2 (UniProt Q14789) | -0.023 | -0.032 | 0.031 | 0.045 | 0.05 | 0.065 | 0.082 | 0.102 | 0.048 | -0.051 | 0.033 | -0.057 | -0.09 | -0.033 | 0.177 | -0.085 | -0.07 | -0.047 | 0 | -0.07
4 | GCLM (UniProt P48507) | -0.065 | -0.038 | 0.106 | 0.002 | -0.104 | -0.034 | 0.02 | 0.049 | -0.078 | -0.023 | 0.044 | -0.04 | 0.019 | 0.057 | -0.006 | 0.1 | 0.099 | 0.002 | 0.074 | 0.066
5 | GTF2E1 (UniProt P29083) | -0.048 | -0.06 | -0.051 | -0.018 | -0.178 | -0.147 | 0.016 | -0.046 | 0.003 | -0.007 | -0.005 | -0.057 | 0.011 | 0.115 | 0.024 | 0.05 | 0.082 | -0.006 | 0.091 | 0.166
6 | HIST2H3A (UniProt Q71DI3) | -0.269 | 0.081 | -0.012 | 0.292 | -0.021 | -0.225 | 0.18 | 0.29 | 0.002 | 0.727 | -0.1 | -0.004 | -0.119 | -0.056 | 0.921 (active) | -0.203 | 0.592 | 0.037 | 0.321 | -0.148
7 | HNRNPUL1 (UniProt Q9BUJ2) | -0.055 | 0 | -0.072 | 0.005 | 0.027 | 0.007 | 0.035 | 0.01 | 0.014 | -0.096 | -0.063 | -0.058 | -0.013 | 0.03 | 0.024 | 0.032 | -0.033 | 0.024 | 0.046 | 0.04
8 | GALC (UniProt P54803) | 0.053 | 0.017 | 0.016 | -0.012 | 0.041 | -0.122 | 0.05 | 0.067 | 0.035 | -0.003 | 0.002 | -0.032 | 0 | -0.013 | 0.012 | -0.03 | -0.03 | -0.049 | 0.036 | 0.002
9 | GGT7 (UniProt Q9UJ14) | 0.04 | 0.038 | 0.02 | -0.046 | 0.015 | 0.095 | 0.001 | -0.005 | -0.015 | -0.031 | -0.125 | 0 | 0.07 | -0.008 | 0.032 | 0.112 | -0.011 | 0.033 | 0.019 | 0.061
10 | FDXR isoform 7 (UniProt P22570) | 0.031 | 0.046 | -0.086 | -0.015 | -0.27 (active) | -0.091 | 0.015 | -0.024 | -0.033 | 0.125 | -0.011 | -0.078 | -0.039 | 0.072 | -0.07 | 0.02 | 0.024 | 0.059 | -0.021 | 0.035
11 | HPCAL1 (UniProt P37235) | 0.02 | -0.015 | 0.028 | -0.117 | -0.018 | -0.081 | -0.015 | -0.003 | 0.001 | -0.041 | -0.022 | 0.012 | 0.048 | 0.032 | -0.092 | -0.017 | 0.005 | -0.076 | -0.041 | 0.019
12 | HMGCR isoform 3 (UniProt P04035) | 0.037 | -0.001 | 0.022 | -0.005 | -0.023 | 0.029 | 0.383 (active) | 0.014 | 0.011 | -0.044 | 0.131 | -0.046 | 0.061 | -0.115 | 0.074 | -0.002 | -0.04 | -0.043 | 0.034 | 0.027
13 | HRAS (UniProt P01112) | 0.093 | 0.143 | 0.065 | 0 | -0.004 | 0.047 | 0.13 | -0.059 | -0.013 | -0.121 | -0.042 | -0.065 | -0.031 | 0.096 | 0.147 | 0.064 | -0.083 | 0.089 | -0.065 | 0.063
14 | GHDC (UniProt Q8N2G8) | 0.014 | 0.015 | -0.036 | 0.007 | 0.037 | -0.277 (active) | 0.018 | -0.015 | 0.025 | -0.011 | -0.028 | 0.057 | -0.03 | -0.021 | -0.113 | -0.041 | -0.044 | -0.011 | -0.025 | -0.008
15 | FKBP3 (UniProt Q00688) | 0.01 | 0.009 | 0.016 | 0.001 | -0.028 | 0.023 | -0.014 | -0.057 | -0.033 | -0.004 | 0.024 | 0 | 0.009 | 0.122 | -0.002 | -0.015 | -0.041 | -0.013 | -0.023 | -0.02
